What follows are compounds tested on Plasmodium falciparum (assay: GSK_TCMDC: Inhibition of Plasmodium falciparum Dd2 in whole red blood cells, using parasite LDH activity as an index of growth. Test compounds present at 2uM).
Type: functional

| SMILES | Inhibition |
| --- | --- |
| Nc1cc(/C=C/c2ccc([N+](=O)[O-])o2)nc2ccccc12 | 81% |
| Oc1cccc(-c2nc(-c3cccc(I)c3)c(-c3ccc(-c4nc(-c5cccc(O)c5)[nH]c4-c4cccc(I)c4)cc3)[nH]2)c1 | 66% |
| Cc1ccc(NC(=O)Nc2ccccc2)cc1-c1ccc(C(=O)Nc2ccncc2)cc1 | 52% |
| O=C(Nc1cccc(-c2nn3ccccc3c2-c2ccnc(Nc3ccccc3)n2)c1)c1c(F)cccc1F | 98% |
| CCCC(=O)c1cnc2c(Oc3cc(Cl)ncn3)cccc2c1Nc1ccccc1C | 85% |
| O=C(c1ccc([N+](=O)[O-])o1)N1CCN(c2ccccc2)CC1 | 72% |
| Fc1cccc(COc2ccc(-n3ccc4c(NCCCn5ccnc5)ncnc43)cc2Cl)n1 | 29% |
| Br.COc1ccc(OCCCON2C(=N)N=C(N)NC2(C)C)cc1 | 94% |
| COc1ccc(N2CCN(CCCCNC(=O)c3ccc(NC(=O)c4ccc(Cl)cc4)cc3)CC2)c(OC)c1.Cl | 22% |
| O=C(N[C@@H](Cc1ccccc1)C(=O)NC1CCCCC1)c1ccc(O)c(-c2ccc(Cl)c(Cl)c2)c1 | 99% |
| COc1ccc(CNCc2ccc(-c3cccc(-c4nc5cc(F)ccc5[nH]4)c3)cc2)cc1.O=C(O)C(F)(F)F | 94% |
| O=C(Nc1cc(Cl)ccc1O)c1cc(-c2ccccc2O)no1 | 79% |
| Cc1ccccc1OCC(O)CNC1CCC(NCC(O)COc2ccccc2C)CC1 (stereo not given) | 24% |
| CCCN(Cc1nnc(-c2ccco2)o1)C(=O)C1CCN(c2ncc(C(F)(F)F)cc2Cl)CC1 | 92% |
| Nc1nc(N)c2c(CCc3ccc(Cl)c(Cl)c3)cccc2n1 | 83% |
| Nc1ccc(-c2nc3cc(-c4ccc5[nH]c(-c6ccc(N)cc6)nc5c4)ccc3[nH]2)cc1 | 96% |
| O=C(Nc1ccc(C(F)(F)F)cc1)c1cccc(S(=O)(=O)NC2CCN(Cc3ccccc3)C2)c1.O=C(O)C(F)(F)F (stereo not given) | 0% |
| C=CCNS(=O)(=O)c1ccc(NC(=O)C(C)Oc2ccc([N+](=O)[O-])cc2)cc1 (stereo not given) | 100% |
| Cl.Nc1c2c(nc3ccc(NC(=O)Cc4ccccc4)cc13)CCCC2 | 0% |
| Cc1ccccc1-c1cc(=O)c2cc(NC(=O)c3cccs3)ccc2o1 | 95% |

| SMILES | Inhibition |
| --- | --- |
| O=C(/C=C/c1ccc(Cl)c(Cl)c1)NCCCCCN1CCCC(CNS(=O)(=O)c2cccc(C(F)(F)F)c2)C1 (stereo not given) | 0% |
| CC(=O)N1N=C(c2ccc(Cl)cc2)Sc2c1nc(-c1ccccc1)n2C(C)=O | 81% |
| Cn1cnnc1Sc1ccc(CN2CCOc3ccc(C4=CCCCC4)cc3C2)o1 | 97% |
| COc1c(C2CCN(CCCCNC(=O)c3ccc(-c4ccc(C(=O)C(F)(F)F)cc4)cc3)CC2)ccc2c1CCCC2 | 33% |
| Cc1nc2ccc3ccc(CNc4ccc(C(=O)N[C@@H](CCC(=O)O)C(=O)N[C@@H](Cc5cccs5)C(=O)O)c(F)c4)cc3c2c(=O)[nH]1 | 96% |
| COc1cc(Cc2cnc(N)nc2N)cc(OCCCN2C(=O)c3ccccc3C2=O)c1OC | 0% |
| O=C(Nc1ccsc1C(=O)NC1CCCCC1)c1ccc(F)cc1 | 11% |
| COc1ccc(CNC2CCN(C)CC2)cc1-c1ccc(OC)c(S(=O)(=O)NCc2ccccc2)c1.O=C(O)C(F)(F)F | 95% |
| CNCCNCc1ccc(-c2ccc(-c3nc4ccccc4[nH]3)s2)cc1.O=C(O)C(F)(F)F | 15% |
| Cc1cccc2[nH]cc(C3CCN(CCC4CCN(C(=O)/C=C/c5ccc(Cl)c(Cl)c5)CC4)CC3)c12 | 8% |
| CN(C)CCOc1cc(NC(=O)Nc2ccc(-c3ccncc3)c(Cl)c2)ccc1I | 100% |
| CCCCCOc1ccc(N2C(N)=NC(N)=NC2(C)C)cc1.Cl | 0% |
| COc1ccc(CCC(C)N2CC(N)C(c3cn(C)c4cnccc34)C2)cc1.Cl (stereo not given) | 0% |
| CC(C)CCN1CCC(Oc2ccc(NC(=O)c3ccc(F)cc3)cc2Cl)CC1.O=C(O)C(F)(F)F | 88% |
| CC(=O)c1c(Nc2c(C)cc(C)cc2C)oc(C)cc1=O | 83% |
| Cl.N#Cc1ccc2c(c1)CCN(CCC1CCC(NC(=O)/C=C/c3ccc(Cl)c(Cl)c3)CC1)CC2 (stereo not given) | 51% |
| Clc1nc(Cl)c2c(ccn2Cc2ccccc2)n1 | 61% |
| O=C(Nc1cccc(CN2CCCN(Cc3cccc(F)c3)CC2)c1)c1ccc(Cl)c(Cl)c1.O=C(O)C(F)(F)F | 6% |
| O=C(NCCNc1ccnc2cc(Cl)ccc12)c1ccccc1F | 98% |
| O=C(Nc1cccc(CN2CCN(C(=O)c3cccs3)CC2)c1)c1cccs1.O=C(O)C(F)(F)F | 91% |
